NS1 function inh = qHTS Assay for Inhibitors of Influenza NS1 Protein Function. hit rate 0.4% among 270,000. Potency, µM (titrated, usually from 46.1 µM), for inactives: at the top dose activity, positive = more growth; further: potency means the concentration at half of the fitted maximal effect; actives are rising curves; nearly all actives have a fitted effect of over 50% in size
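S. cerevisiae expressing influenza A NS1, grown in glucose, washed, then diluted 1:100 into pH 6.0 -URA galactose medium with 23 nl compound. Growth recovery read as OD600; NS1-free strain serves as control.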
SARS PLpro yeast = qHTS of Yeast-based Assay for SARS-CoV PLP. S. cerevisiae expressing SARS-CoV PLpro, growth rescue. Potency, µM (doses to about 32.9 µM), for the others: top-dose activity, positive = growth rescue, most hits filed as activators. hit rate 0.19% among 330,000; further: potency means the concentration at half of the fitted maximal effect; 0% is about no effect; nearly all actives have a fitted effect of over 55% in size
Pf growth 96h = Primary qHTS for delayed death inhibitors of the malarial parasite plastid, 96 hour incubation; P. falciparum luciferase reporter growth, 96 h; Potency, µM (doses to about 28.7 µM), for the others: at the highest dose activity change, negative = inhibition, hits mostly inhibitors; hit rate 6.9% among 320,000; AID 504834, 2011; active means well fitted inhibition curve with a large enough effect; inconclusive means small, poorly fitted or top-dose-only effect, or another doubt; inactive means no such curve, though single readings can be large or run the other way; further: potency means the concentration at half of the fitted maximal effect; on the % scale 0 is the no-effect control and ±100 the full control effect
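Delayed-death screen, second-generation endpoint: infected erythrocytes, 2% hematocrit, 0.05% parasitemia final; 96 hours at 37 C, 5% CO2; luciferase detection reagent; luminescence decrease equals reduced growth.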
CHX counter = Cycloheximide Counterscreen for Small Molecule Inhibitors of Shiga Toxin | max response, % | AID 2314, 2010 | hit rate 12% among 300,000 | cell reporter, cycloheximide protein synthesis inhibition counterscreen; in the data active means max response mostly above about 13%, no sharp cut-off; inactive means mostly below about 14%; further: read at 38.3 µM for the half of the compounds with a filed dose; 0% is about no effect
Pf growth 48h = Primary qHTS for delayed death inhibitors of the malarial parasite plastid, 48 hour incubation; P. falciparum luciferase growth in erythrocytes, 48 h; Potency, µM (top dose mostly 28.7 µM), inactives show at the top dose activity change, negative = inhibition, usual class: inhibitors; hit rate 5.9% among 310,000; active means well fitted inhibition curve with a large enough effect; inconclusive means small, poorly fitted or top-dose-only effect, or another doubt; inactive means no such curve, though single readings can be large or run the other way; further: potency means the concentration at half of the fitted maximal effect; on the % scale 0 is the no-effect control and ±100 the full control effect
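Compounds are pin-transferred into medium, infected erythrocytes (2% hematocrit, 0.1% parasitemia final) are added, and plates sit one parasite generation at 37 C in 5% CO2. Detection reagent is then added and luminescence measured.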
Shiga inhibitor = A qHTS for Small Molecule Inhibitors of Shiga Toxin | Vero cells, Shiga toxin protein synthesis inhibition reporter | inhibition, % at 38.7 µM | hit rate 9.2% among 290,000 | AID 2315, 2010; in the data active means inhibition mostly above about 28%, no sharp cut-off; inactive means mostly below about 43%; further: 0% is about no effect
NS1 inh valid = Assay for Inhibitors of Influenza NS1 Protein Function: Hit Validation. activity change, negative = inhibition, % at 32.9 µM. influenza NS1 function cell assay, 15-point titration. 1,400 tested, under 10 active. shares compounds with NS1 function inh; further: 0% is about no effect
Flu PR8 replic = Assay for Inhibitors of Influenza NS1 Protein Function: Influenza virus replication assay in MDCK cells infected with virus A/PR/8/34; MDCK infected influenza A/PR/8/34, virus titer TCID50; hits give low values; virus titer (log TCID50), log10 TCID50 at 5 µM; hit rate 30% among 95; shares compounds with NS1 function inh; AID 504647, 2011; call rule not given here
Numbers without * were called inactive; ? = inconclusive; . = not tested or not shown; ! = not active in a repeat. Hits are enriched below; roughly 21% of the tested compounds scored in any of these assays. Unless noted, the call rests on the fitted dose curve.

SMILES	NS1 function inh	SARS PLpro yeast	Pf growth 96h	CHX counter	Pf growth 48h	Shiga inhibitor	NS1 inh valid	others
COCCN1CCn2c(nc3cc(NC(=O)Cn4nc(C)c5ccccc5c4=O)ccc32)C1	?	-5%	-4%	-1	-10%	-12	7
COc1ccc(NC(=O)c2cc(-c3ccco3)on2)c(OC)c1	?	5%	84%	12	-17%	25	-15
Cc1cc(=O)[nH]c(SCC(=O)NCCC2=CCCCC2)n1	.	1%	7%	-2	1%	-4	.
CCSC[C@H](NC(=O)[C@H](C)NC(=O)[C@@H](N)Cc1ccc(O)cc1)C(=O)N[C@@H](CC(=O)O)C(=O)N[C@H](C(=O)N[C@@H](C)C(=O)N[C@H](C(=O)N[C@@H](CSCC)C(=O)N[C@H](C(=O)N[C@H](C(=O)N[C@@H](Cc1cnc[nH]1)C(=O)N[C@@H](CCCNC(=N)N)C(=O)N[C@@H](CC(C)C)C(=O)N[C@@H](C)C(=O)NCC(=O)N[C@@H](CC(C)C)C(=O)N[C@@H](CC(C)C)C(=O)N[C@@H](CO)C(=O)N[C@@H](CCCNC(=N)N)C(=O)N[C@@H](CO)C(=O)NCC(=O)NCC(=O)N[C@H](C(=O)N[C@H](C(=O)N[C@@H](CCCCN)C(=O)N[C@@H](CC(N)=O)C(=O)N[C@@H](CC(N)=O)C(=O)N[C@@H](Cc1ccccc1)C(=O)N[C@H](C(=O)N1CCC[C@H]1C(=O)N[C@H](C(=O)N[C@@H](CC(N)=O)C(=O)N[C@H](C(=O)NCC(=O)N[C@@H](CO)C(=O)N[C@@H](CCCCN)C(=O)N[C@@H](C)C(=O)N[C@@H](Cc1ccccc1)C(N)=O)C(C)C)[C@@H](C)O)C(C)C)C(C)C)C(C)C)[C@@H](C)O)C(C)C)[C@@H](C)O)[C@@H](C)O	.	.	.	-4	.	10	.
O=C1CCCC/C1=C\Nc1ccc(O)cc1	?	0%	.	41*	?	64*	-9
C[C@H](NC(=O)c1nc[nH]c1C(=O)N[C@@H](Cc1ccccc1)C(=O)OC(C)(C)C)C(=O)OCc1ccccc1	11µM*	1%	94%	-3	53%	-2	9
Cc1cc(C)nc(SCC(=O)Nc2ccccc2[N+](=O)[O-])n1	-10%	4%	30%	-4	17%	-15	.
COc1ccc2c(c1)c(C(=O)O)c(C)n2CCc1ccc(OC)c(OC)c1	6.3µM*	-2%	6%	2	?	.	6
COc1ccc(S(=O)(=O)Nc2c(C(=O)O)[nH]c3ccc(OC)cc23)c(OC)c1	5%	5%	-29%	1	-6%	9	.
CCCCn1c(SCC(=O)N2c3ccccc3Sc3ccccc32)nc2c1c(=O)n(C)c(=O)n2C	11µM*	-35%	.	-1	1.7µM*	-1	4
COc1ccc(C2CC(c3ccccc3Cl)Nc3ncnn32)cc1OC (stereo not drawn)	4.5µM*	-10%	19%	-6	-29%	15	?
O=S(=O)(/N=C(/Nc1cccc2ccccc12)c1ccccc1)c1cccs1	14µM*	-6%	12µM*	4	?	-3	-13
O=C(CN1C(=O)CSc2ccccc21)N1CCc2ccccc21	?	-1%	?	0	-6%	-11	4
CCc1ccc(/C=N/NC(=O)c2nnn(-c3nonc3N)c2CN2CCOCC2)cc1	-14%	-4%	7%	-3	-21%	9	.
COCCN1CCn2c(nc3cc(NC(=O)c4ccc(OC)cc4)ccc32)C1	13µM*	?	.	7	?	14	13	Flu PR8 replic=8.3
O=C(Cc1cc(=O)[nH][nH]1)N/N=C/C=C/c1ccccc1	5µM*!	2%	-8%	1	8%	-4	33
Cn1c(/C=N/O)nc2ccccc21	0%	0%	27%	12	29%	19	.
O=C(c1cccc([N+](=O)[O-])c1)c1ccc2[nH]c(=O)[nH]c2c1	4%	4%	26%	-7	20%	-5	.
CC1CCCC(NC(=O)CSC2=Nc3ccccc3C3CC=NN23)C1C (stereo not drawn)	.	3%	?	.	-26%	.	.
CCOc1ccc(NC(=S)N(CCc2c(C)[nH]c3ccc(C)cc23)Cc2ccco2)cc1	11µM*	-5%	?	10	?	19	-33
O=C(CSc1nnc(-c2c[nH]c3ccccc23)o1)N1c2ccccc2CCc2ccccc21	4µM*	0%	65%	9	?	10	?
N#Cc1ccc(Cl)cc1NC(=O)COC(=O)[C@H](CCC(N)=O)NC(=O)c1ccc(F)cc1	2%	?	33%	-4	6%	6	.
COc1ccc(CNC(=O)C2CCN(c3nn4c(=O)cc(C)nc4s3)CC2)cc1	7%	?	?	-4	-13%	-2	.
CC(C)CC(=O)Nc1nnn(C)n1	10µM*	10%	?	-1	17%	2	15
O=C(NCCN1CCCc2ccccc21)C1CCC(=O)N(CCc2ccccc2)C1 (stereo not drawn)	28%	-1%	21%	11	-2%	-24	.
SMILES	NS1 function inh	SARS PLpro yeast	Pf growth 96h	CHX counter	Pf growth 48h	Shiga inhibitor	NS1 inh valid	others
CC(C)N(c1ccccc1)c1ccc(NC(=S)NCCN(C)C)cc1	.	1%	0%	-7	-23%	-8	.
CCOc1cc(C#N)c(NC(=O)CSc2nnnn2-c2ccc(OC)cc2)cc1OCC	?	1%	.	-4	?	-9	-2
Cc1cc(C)n(-c2ccc(NC(=O)C3CCCCN3C(=O)c3occc3C)cc2)n1 (stereo not drawn)	1%	-3%	6%	-6	-15%	-17	.
COc1ccc(NC(=O)Nc2ccc(C(=O)N3CCOCC3)cc2)c(OC)c1	0%	1%	10%	-1	10%	3	.
Cc1cc(Nc2ccccc2C(=O)O)n(-c2ccc([N+](=O)[O-])cc2)n1	0%	0%	0%	-4	-7%	10	.
Cc1ccc(-c2nnc(SCC(=O)NC3CC3)n2N)cc1	0%	-1%	21%	-1	4%	-4	.
CC(C)N(CC(O)COc1ccc(CC(N)=O)cc1)CC(O)COc1ccc(CC(N)=O)cc1 (stereo not drawn)	3%	0%	?	-5	-3%	-5	.
O=C(Nc1ccc(F)cc1F)NC1CCN(S(=O)(=O)c2ccc(F)cc2)CC1	.	-1%	-5%	-3	-5%	4	.
Cc1nn(-c2ccccc2)c2[nH]c(=O)c(CNCc3ccc4c(c3)OCO4)cc12	7.9µM*	-1%	9%	10	4.7µM*	16	7
O=C(Cc1ccccc1)N1CCCC(c2nc(-c3cccs3)no2)C1 (stereo not drawn)	-1%	-1%	?	-2	-3%	-1	.
O=c1c2ccccc2nnn1CCO	-4%	-1%	42%	4	40%	-3	.
COc1ccc(-n2nc(C(=O)N(C)C)nc2-c2ccccc2)cc1	?	-2%	9.3µM*	-1	16%	-6	16
COc1cccc(/C=C2\C(=O)N(c3cccc(C)c3)C(=O)c3ccccc32)c1	?	-18%	?	4	?	-11	?
